Screens as filed in PubChem BioAssay.
sPLA2-III inh – human group III sPLA2 inhibitors, primary screen, biochemical, QFRET, BODIPY PC-A2 liposome substrate | QFRET BODIPY PC-A2 liposome hydrolysis, fluorescence | inhibition, % at 12.2 µM | actives 0.56% (n = 370,000) | AID 743126, 2013;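 active = inhibition above mean plus 3 SD of compounds lying within the high and low control bounds, cut at about 19% in these data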;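 also: 0% = median of test compound wells and 100% = no enzyme DMSO wells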
Target sequence (Q9NZ20 whole entry, looked up): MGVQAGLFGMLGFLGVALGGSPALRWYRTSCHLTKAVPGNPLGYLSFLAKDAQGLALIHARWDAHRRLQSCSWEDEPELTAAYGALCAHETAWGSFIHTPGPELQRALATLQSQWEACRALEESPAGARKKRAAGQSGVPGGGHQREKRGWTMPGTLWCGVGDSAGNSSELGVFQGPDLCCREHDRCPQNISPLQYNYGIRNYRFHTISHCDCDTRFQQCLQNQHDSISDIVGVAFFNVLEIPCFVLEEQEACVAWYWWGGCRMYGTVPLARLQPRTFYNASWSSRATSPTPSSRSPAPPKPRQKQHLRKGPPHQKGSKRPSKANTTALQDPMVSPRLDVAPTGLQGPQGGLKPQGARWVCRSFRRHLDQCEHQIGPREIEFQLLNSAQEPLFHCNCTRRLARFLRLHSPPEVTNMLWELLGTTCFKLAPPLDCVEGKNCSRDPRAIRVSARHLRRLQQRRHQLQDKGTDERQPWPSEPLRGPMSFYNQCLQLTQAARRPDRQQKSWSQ
SUMO Mot1 rescue – yeast Mot1-301 growth rescue at high temperature, primary screen, SUMOylation pathway inhibitor project, S. cerevisiae, ATP luminescence, 38.5C; growth rescue, % at 18.8 µM; AID 2716, 2010; S. cerevisiae Mot1-301 growth rescue; percent above DMSO median, 100 means doubled; actives 1% (n = 320,000);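 active = every valid replicate shows activation above 250% relative to neutral control wells; inactive = the rest, any valid replicate at or below 250%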;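 also: OY570 slx delta 5 strain wells were the positive control but not used for scaling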
Efflux pump inh – inhibitors of Candida efflux pumps in yeast, primary screen, S. cerevisiae, Nile Red, multiplex; S. cerevisiae Candida pump triplex; inhibition, % at 10 µM; actives 0.44% (n = 330,000);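 active = plate passing quality check with inhibition over a set limit, or well fluorescence over plate mean plus 4 SD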;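 also: Nile Red retained in pooled yeast measured as flow cytometry median fluorescence; 0% = buffer negative control and 100% = Enniatin B positive control; higher means more Nile Red kept so more efflux inhibition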
SKN-1 inh – suppressors of acrylamide-induced Pgst-4::GFP reporter in worms, primary screen, SKN-1 inhibitor project, whole organism, uHTS, GFP/RFP fluorescence ratio, strain VP596 | C. elegans VP596 Pgst-4::GFP/RFP ratio, 24 h | inhibition, % at 21.8 µM | actives 0.49% (n = 360,000);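 active = interference check ratio from 0.5 to 1.5 plus GFP to RFP signal ratio inhibition reaching or exceeding a fixed threshold, cut at about 30% in these data, passing the limit was not always enough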
Cmpd fluor yeast – compound fluorescence in yeast efflux pump counter-screen | shares compounds with Efflux pump inh | fluorescence ratio to DMSO, % at 10 µM | S. cerevisiae AD/pABC3, flow cytometry | actives 4% (n = 1,700);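 active = fluorescence ratio to DMSO above its plate's cutoff, the plate mean ratio plus 5 SD, cut at about 210% in these data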;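 also: unstained yeast with no Nile Red so the signal is compound autofluorescence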
Mdr1 pump inh – inhibitors of Candida albicans Mdr1 efflux, confirmation, flow cytometry, singleplex, Cherry Pick1 set. shares compounds with Efflux pump inh. S. cerevisiae AD/CaMDR1, Nile Red efflux. inhibition, % at 10 µM. actives 1% (n = 1,700). AID 588518, 2011; in the data active = inhibition above about 26%;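 also: 0% = DMSO vehicle and 100% = reference inhibitor; higher means more Nile Red retained so more efflux inhibition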
CaCdr2 efflux inh – inhibitors of Candida albicans Cdr2 efflux pump, confirmation, S. cerevisiae AD/CaCDR2, flow cytometry, cherry pick 1, singleplex | shares compounds with Efflux pump inh | Nile Red retention | Nile Red retention ratio vs DMSO, % at 10 µM | actives 4% (n = 1,700) | AID 588520, 2011; in the data active = Nile Red retention ratio vs DMSO above about 190%;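 also: higher ratio means more blocking of Cdr2 efflux of the dye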
Cdr1 pump inh – inhibitors of Candida albicans Cdr1 efflux pump, confirmation, S. cerevisiae AD/CaCDR1, flow cytometry, cherry pick 1, singleplex; shares compounds with Efflux pump inh; actives 1% (n = 1,700); AID 588522, 2011; Nile Red efflux; inhibition, % at 10 µM;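 active = inhibition above the screen-wide mean plus twice its standard deviation, cut at about 32% in these data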
* marks the source's active call; other numbers are inactive results. The list is not random: actives were taken first. Their share in the collection is about 2.2%.

How did COc1ccc2c(c1)OC[C@H]1[C@H]2N2C(=O)c3ccc(C)cc3NC(=O)[C@@]2(C)[C@H]1c1ccccc1 do in these assays?
sPLA2-III inh: 40*; SUMO Mot1 rescue: 356*; Efflux pump inh: 34*; SKN-1 inh: 22; Cmpd fluor yeast: 104; Mdr1 pump inh: 0; CaCdr2 efflux inh: 106; Cdr1 pump inh: 0

How did CCN(CC)C1=CC2=CC(=C(C#N)C#N)CCC2CC1 (configuration not stated) do in these assays?
sPLA2-III inh: -393; SUMO Mot1 rescue: inactive; Efflux pump inh: 3.4*; SKN-1 inh: -59; Cmpd fluor yeast: 155; Mdr1 pump inh: 1; CaCdr2 efflux inh: 225*; Cdr1 pump inh: 1

What do the screens show for `CCOC(=O)c1nc(Nc2ccccc2C)c2ccccc2n1`?
sPLA2-III inh: -2; SUMO Mot1 rescue: 2; Efflux pump inh: 0.9*; SKN-1 inh: 7; Cmpd fluor yeast: 104; Mdr1 pump inh: 0; CaCdr2 efflux inh: 109; Cdr1 pump inh: 0

How did CCOC(=O)C1=NN(c2ccccc2)C(=O)/C1=C\c1ccc(N(C)C)cc1 do in these assays?
sPLA2-III inh: 16; SUMO Mot1 rescue: -19; Efflux pump inh: 0; SKN-1 inh: 22

Results for COc1cc2c(=O)n(Cc3ccco3)c(=O)n(CC(=O)c3cccc(Br)c3)c2cc1OC ?
SUMO Mot1 rescue: 5; Efflux pump inh: 1.0*; Cmpd fluor yeast: 87; Mdr1 pump inh: 0; CaCdr2 efflux inh: 105; Cdr1 pump inh: 0

What do the screens show for `CCc1cc2c(-c3ccccc3)cc(=O)oc2c(CN2CCOCC2)c1O`?
sPLA2-III inh: -2; SUMO Mot1 rescue: -3; Efflux pump inh: 0.8*; SKN-1 inh: -10; Cmpd fluor yeast: 106; Mdr1 pump inh: 0; CaCdr2 efflux inh: 118; Cdr1 pump inh: 0

Results for CCCn1nc(C(=O)N2CCN(S(=O)(=O)c3ccc(C)c(C)c3)CC2)c2ccccc2c1=O ?
sPLA2-III inh: -14; SUMO Mot1 rescue: 10; Efflux pump inh: 0; SKN-1 inh: 13

How did CCc1ccc(/C(C)=N/NC(=O)c2ccc(-n3cnnn3)cc2)cc1 do in these assays?
sPLA2-III inh: 15; SUMO Mot1 rescue: -5; Efflux pump inh: 0; SKN-1 inh: 5

What do the screens show for `Brc1ccc(-c2csc(NC3=NCCCCC3)n2)cc1`?
sPLA2-III inh: 4; SUMO Mot1 rescue: 172; Efflux pump inh: 7.6*; SKN-1 inh: 24; Cmpd fluor yeast: 113; Mdr1 pump inh: 1; CaCdr2 efflux inh: 107; Cdr1 pump inh: 0

Results for COc1ccc(/C(C#N)=C/c2ccccn2)cc1 ?
sPLA2-III inh: 3; SUMO Mot1 rescue: -9; Efflux pump inh: 1.4*; SKN-1 inh: 11; Cmpd fluor yeast: 105; Mdr1 pump inh: 0; CaCdr2 efflux inh: 112; Cdr1 pump inh: 0

What do the screens show for `COc1ccccc1/C=C/C(=O)c1ccccc1`?
sPLA2-III inh: 1; SUMO Mot1 rescue: 85; Efflux pump inh: 0; SKN-1 inh: -2

What do the screens show for `CC(=O)NCCNc1nc2cc(-c3ccc(C(=O)N4CCN(C)CC4)cc3)sc2c(=O)n1C`?
sPLA2-III inh: 0; SKN-1 inh: 8

What do the screens show for `O=C(COC(=O)CCN1C(=O)/C(=C\C=C\c2ccccc2)SC1=S)Nc1cc(F)ccc1F`?
sPLA2-III inh: -9; SUMO Mot1 rescue: -17; Efflux pump inh: 0.8*; SKN-1 inh: 0; Cmpd fluor yeast: 105; Mdr1 pump inh: 0; CaCdr2 efflux inh: 106; Cdr1 pump inh: 0

How did COc1ccccc1N=Nc1c(O)[nH]c2ccc(Br)cc12 do in these assays?
sPLA2-III inh: 7; SUMO Mot1 rescue: 0; Efflux pump inh: 0.4*; SKN-1 inh: 50*; Cmpd fluor yeast: 107; Mdr1 pump inh: 0; CaCdr2 efflux inh: 116; Cdr1 pump inh: 0

How did O=C(c1ccoc1)N1CCC2(CC1)Oc1ccc(F)cc1C(=O)C21CC(c2ccccc2)=NO1 (configuration not stated) do in these assays?
sPLA2-III inh: 1; SUMO Mot1 rescue: 26; Efflux pump inh: 67*; SKN-1 inh: 4; Cmpd fluor yeast: 92; Mdr1 pump inh: 95*; CaCdr2 efflux inh: 116; Cdr1 pump inh: 43*

How did COCCOc1ccc(C(F)(F)F)cc1NC(=O)c1ccccc1 do in these assays?
sPLA2-III inh: 10; SUMO Mot1 rescue: -5; Efflux pump inh: 0; SKN-1 inh: 6

How did O=C(c1ccc2c(c1)OCO2)N1CCC2(CC1)Oc1ccc(F)cc1C(=O)C21CC(c2ccccc2)=NO1 (configuration not stated) do in these assays?
sPLA2-III inh: -4; SUMO Mot1 rescue: 22; Efflux pump inh: 85*; SKN-1 inh: 6; Cmpd fluor yeast: 92; Mdr1 pump inh: 81*; CaCdr2 efflux inh: 94; Cdr1 pump inh: 50*

How did O=C(NC(=O)c1ccccc1)Nc1ccc(Cl)cn1 do in these assays?
sPLA2-III inh: 1; SUMO Mot1 rescue: 219; Efflux pump inh: 0.4*; SKN-1 inh: 14; Cmpd fluor yeast: 103; Mdr1 pump inh: 0; CaCdr2 efflux inh: 96; Cdr1 pump inh: 0

How did CCN(CC)Cc1c(O)ccc2c(=O)c(-c3ccccc3)coc12 do in these assays?
sPLA2-III inh: 7; SUMO Mot1 rescue: 7; Efflux pump inh: 1.2*; SKN-1 inh: 5; Cmpd fluor yeast: 93; Mdr1 pump inh: 0; CaCdr2 efflux inh: 94; Cdr1 pump inh: 0

What do the screens show for `COc1ccc2cc(CN(CC3CCCO3)S(=O)(=O)c3ccc(C(C)=O)cc3)c(=O)[nH]c2c1` (configuration not stated)?
sPLA2-III inh: -8; SUMO Mot1 rescue: -1; Efflux pump inh: 0.3*; SKN-1 inh: -3; Cmpd fluor yeast: 96; Mdr1 pump inh: 0; CaCdr2 efflux inh: 109; Cdr1 pump inh: 92*

How did CCCS(=O)(=O)NC(=O)C1(C)CCN(C(=O)c2ccc(OC(F)F)cc2)C1 (configuration not stated) do in these assays?
sPLA2-III inh: 1; SKN-1 inh: 7

What do the screens show for `C[C@@H]1COc2cccc(N3CCC[C@H]3CO)c2S(=O)(=O)N1`?
sPLA2-III inh: 2; SKN-1 inh: 13
